Experimental data: PubChem BioAssay (NCATS)
Unmarked numbers belong to inactive results. Results filed as inconclusive are left out. Active and inactive are the calls of the source. Unless noted, calls come from the whole dose curve; as a rule, active = well fitted curve in the direction sought with a large enough effect; inconclusive = small, poorly fitted or top-dose-only effect, or another doubt; inactive = no such curve, though single readings can be large; an effect the other way counts as inactive or inconclusive.

Columns and labels:
[1] = biological target: Lysosomal acid glucosylceramidase (Homo sapiens) (UniProt P04062); test: Glucocerebrosidase-p2 (AID 348; in the data active = potency below about 10 µM; note: potency is the fitted concentration of half-maximal effect); conditions: purified GBA, blue fluorogenic substrate, 40 min
Lysosomal acid glucosylceramidase (Homo sapiens), sequence (P04062 whole entry, looked up): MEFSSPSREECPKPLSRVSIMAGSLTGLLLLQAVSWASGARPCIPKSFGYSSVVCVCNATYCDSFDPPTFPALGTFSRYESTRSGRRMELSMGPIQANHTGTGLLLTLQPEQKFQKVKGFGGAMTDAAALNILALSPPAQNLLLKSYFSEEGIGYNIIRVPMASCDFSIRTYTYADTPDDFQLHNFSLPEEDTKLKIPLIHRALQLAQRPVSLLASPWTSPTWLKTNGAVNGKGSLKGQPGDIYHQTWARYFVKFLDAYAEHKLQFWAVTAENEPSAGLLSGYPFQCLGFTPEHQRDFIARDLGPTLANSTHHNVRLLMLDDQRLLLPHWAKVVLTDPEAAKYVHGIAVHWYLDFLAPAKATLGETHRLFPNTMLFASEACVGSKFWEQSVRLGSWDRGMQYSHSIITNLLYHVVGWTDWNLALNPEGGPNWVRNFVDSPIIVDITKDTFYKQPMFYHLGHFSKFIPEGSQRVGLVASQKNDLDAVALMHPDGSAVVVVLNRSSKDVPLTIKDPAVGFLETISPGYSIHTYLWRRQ
Outline: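 Normal human glucocerebrosidase (0.2 nM) with blue fluorogenic substrate (80 uM final) in citrate/phosphate pH 5.9 with 10mM sodium taurocholate, 0.01% tween-20; 40 min RT, NaOH/glycine stop; fluorescence Ex 365/Em 440; AC50 from a titration from 0.6 nM upwards.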

[2] = AP1 Signaling Pathway (AID 357; active = well fitted curve in either direction with a large enough effect, not every such curve was filed as active;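 note: ME-180 reporter cells stimulated with EGF at its EC50 level; % is set by controls: 0 for no effect and ±100 for the full control effect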); conditions: ME-180 AP-1-bla reporter, EGF-induced, beta-lactamase ratio, 5 h; at 7.69 µM (top of the series) unless noted
Outline: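 A ratiometric CCF4 readout (405 nm excitation; 460 and 530 nm emission) quantified AP-1-driven beta-lactamase in ME-180 cells after 5 h with compound and EC50 EGF; AC50 values were derived for activators and inhibitors.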

[3] = biological target: Cytochrome P450 1A2 (Homo sapiens) (UniProt P05177); test: p450-cyp1a2 (AID 410; calls by dose curve; note: potency is the fitted concentration of half-maximal effect); conditions: recombinant CYP1A2, luciferin-ME demethylation, luminescence; series mostly up to 57 µM
Cytochrome P450 1A2 (Homo sapiens), sequence (P05177 whole entry, looked up): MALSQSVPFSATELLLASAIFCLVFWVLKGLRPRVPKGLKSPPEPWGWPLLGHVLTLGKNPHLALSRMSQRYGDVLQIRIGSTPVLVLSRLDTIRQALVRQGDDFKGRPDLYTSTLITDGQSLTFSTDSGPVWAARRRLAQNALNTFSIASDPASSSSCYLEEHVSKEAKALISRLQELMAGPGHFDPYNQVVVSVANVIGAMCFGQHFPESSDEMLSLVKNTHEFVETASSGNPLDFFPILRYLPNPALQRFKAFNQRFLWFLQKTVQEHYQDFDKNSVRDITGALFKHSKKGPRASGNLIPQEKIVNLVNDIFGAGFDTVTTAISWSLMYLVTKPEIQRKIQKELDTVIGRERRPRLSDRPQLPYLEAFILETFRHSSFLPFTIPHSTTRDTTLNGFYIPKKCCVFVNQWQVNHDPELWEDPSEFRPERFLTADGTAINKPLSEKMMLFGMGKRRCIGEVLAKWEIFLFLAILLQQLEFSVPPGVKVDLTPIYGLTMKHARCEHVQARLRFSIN
Outline: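 20nM CYP1A2, 100uM Luciferin-ME (=Km), 100mM KPO4; cpd 10 min RT; +NADPH regen, 60 min RT; stop/detect 20 min; luminescence. Normalized to furafylline 57 uM = full inhibition.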

[4] = NFAT Signaling Pathway (AID 444; active = well fitted curve in either direction with a large enough effect, not every such curve was filed as active;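 note: carbachol stimulus at about its EC50 of 1 µM final; % is set by controls: 0 for no effect and ±100 for the full control effect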); conditions: Jurkat NFAT-bla M1, carbachol, beta-lactamase ratio, 5 h; at 7.69 µM (top of the series) unless noted
Outline: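 Jurkat cells with NFAT-driven β-lactamase reporter and co-expressed M1 receptor, stimulated with carbachol (final 1 uM, ~EC50), compound titration, 5 h at 37 °C. CCF4 loaded 1 h at RT; 460/530 nm ratio gave %activity and AC50.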

[5] = Stat Signaling Pathway (AID 446; active = well fitted curve in either direction with a large enough effect, not every such curve was filed as active;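 note: ME-180 cervical cancer cells given 40 pM IL-6 alongside compound; SIE-controlled beta-lactamase reporter measured as 460/530 nm FRET emission ratio; % is set by controls: 0 for no effect and ±100 for the full control effect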); conditions: ME-180 SIE beta-lactamase reporter, IL-6 stimulated, 5 h; at 7.69 µM (top of the series) unless noted
Outline: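 Compound effects on IL-6-induced STAT reporter activity were measured in ME-180 cells. After overnight culture, cells were co-treated with 40 pM IL-6 for 5 hrs before beta-lactamase substrate loading at room temperature.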

[6] = biological target: Glucocorticoid receptor (Homo sapiens) (UniProt P04150); test: GR-GFP Redistribution (AID 450;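 active = compounds whose dose series gives a full or clear partial fitted curve of increased nuclear translocation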; note: potency is the fitted concentration of half-maximal effect); conditions: U2OS GR-GFP nuclear translocation, laser cytometry, 2 h
Glucocorticoid receptor (Homo sapiens), sequence (P04150 whole entry, looked up, the tested form may be a part): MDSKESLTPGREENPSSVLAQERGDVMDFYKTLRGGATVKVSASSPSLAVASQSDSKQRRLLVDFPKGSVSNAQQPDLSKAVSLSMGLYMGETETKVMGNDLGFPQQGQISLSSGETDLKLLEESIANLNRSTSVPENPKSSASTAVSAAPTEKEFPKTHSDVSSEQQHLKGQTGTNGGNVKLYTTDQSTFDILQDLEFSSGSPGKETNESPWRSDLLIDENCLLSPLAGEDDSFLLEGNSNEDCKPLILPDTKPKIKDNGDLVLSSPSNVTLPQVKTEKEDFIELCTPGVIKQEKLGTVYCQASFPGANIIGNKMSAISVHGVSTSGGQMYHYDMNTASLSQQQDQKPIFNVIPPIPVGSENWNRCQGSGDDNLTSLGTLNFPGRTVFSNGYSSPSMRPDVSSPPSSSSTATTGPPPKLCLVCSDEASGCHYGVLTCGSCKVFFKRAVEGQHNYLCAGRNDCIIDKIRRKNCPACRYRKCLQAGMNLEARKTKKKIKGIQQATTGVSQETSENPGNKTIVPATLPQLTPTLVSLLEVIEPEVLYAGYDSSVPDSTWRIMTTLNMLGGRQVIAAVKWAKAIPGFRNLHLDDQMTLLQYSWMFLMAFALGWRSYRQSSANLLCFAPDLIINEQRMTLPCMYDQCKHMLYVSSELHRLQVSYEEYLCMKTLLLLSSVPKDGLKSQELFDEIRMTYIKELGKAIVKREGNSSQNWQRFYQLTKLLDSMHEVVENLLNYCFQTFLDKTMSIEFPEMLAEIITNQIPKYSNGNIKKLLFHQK

[7] = biological target: Glucocorticoid receptor (Homo sapiens) (UniProt P04150); test: GR-EFC Redistribution (AID 451; calls by dose curve; note: potency is the fitted concentration of half-maximal effect); conditions: CHO-K1 GR-EFC translocation, beta-gal luminescence, 2 h
Outline: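 CHO-K1 cells expressing nuclear EA and GR-ED fragments of b-gal; compounds titrated up to 46 uM final, 2 h at 37 C. GR nuclear translocation read as complemented b-gal luminescence after 1 h RT detection.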

[8] = biological target: Mitogen-activated protein kinase 10 (Mus musculus) (UniProt Q61831); test: JNK3 AlphaScreen Assay (AID 530; active = well fitted curve in either direction with a large enough effect, not every such curve was filed as active;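 note: kinase came from lysate of stimulated human HepG2 cells; signal reports phosphorylation of biotinylated GST-cJun 1-79 at Ser73 with 10 µM ATP; % is set by controls: 0 for no effect and ±100 for the full control effect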); conditions: JNK3 lysate, c-Jun phosphorylation; series mostly up to 57.1 µM
Outline: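 HepG2 lysate (IL-1b/TNFa pre-activated) + biotin-GST-cJun 1-79 + anti-pSer73 cJun; cpd titration, 15 min RT; ATP 10 uM start; Tris pH 7.6, MgCl2, DTT, vanadate; beads in EDTA buffer; AlphaScreen.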

[9] = biological target: 3',5'-cyclic-AMP phosphodiesterase 4B (Homo sapiens) (UniProt Q07343); test: qHTS Assay for Inhibitors of PDE-IV (AID 607; active = well fitted activation curve with a large enough effect in the main read-out, with a control signal flat, not every such curve was filed as active; note: % of control where 0% means no effect); conditions: HEK293 ACTOne CNG channel cells, membrane potential fluorescence; series mostly up to 22.9 µM
3',5'-cyclic-AMP phosphodiesterase 4B (Homo sapiens), sequence (Q07343 whole entry, looked up): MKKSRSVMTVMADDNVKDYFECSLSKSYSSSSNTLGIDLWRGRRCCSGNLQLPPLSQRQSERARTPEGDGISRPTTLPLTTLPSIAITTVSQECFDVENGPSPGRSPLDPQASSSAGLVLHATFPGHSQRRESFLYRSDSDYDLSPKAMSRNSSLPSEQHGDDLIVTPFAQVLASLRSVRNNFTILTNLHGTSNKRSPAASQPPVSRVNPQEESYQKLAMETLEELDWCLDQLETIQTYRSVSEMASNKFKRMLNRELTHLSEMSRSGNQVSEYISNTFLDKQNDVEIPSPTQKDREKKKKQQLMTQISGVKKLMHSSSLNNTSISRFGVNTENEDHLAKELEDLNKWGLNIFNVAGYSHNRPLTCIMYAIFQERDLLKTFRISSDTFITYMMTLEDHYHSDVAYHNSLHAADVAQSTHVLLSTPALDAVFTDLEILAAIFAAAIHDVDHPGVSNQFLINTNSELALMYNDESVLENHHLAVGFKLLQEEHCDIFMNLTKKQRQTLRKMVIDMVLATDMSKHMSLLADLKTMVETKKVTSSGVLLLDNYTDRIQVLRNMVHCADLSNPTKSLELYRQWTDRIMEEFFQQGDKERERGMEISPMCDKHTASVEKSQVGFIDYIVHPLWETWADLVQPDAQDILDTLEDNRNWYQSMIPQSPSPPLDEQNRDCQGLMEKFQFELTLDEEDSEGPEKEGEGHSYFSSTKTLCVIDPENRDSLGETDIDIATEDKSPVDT
Outline: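 ACTOne HEK293 cells carry a modified cAMP-gated CNG channel and express endogenous PDE4; plated 1000 cells/well, compounds up to 22.9 uM final. Membrane-potential dye fluorescence (ex 535/em 590) was read; parental cells received 10 uM forskolin + 100 uM RO 20-1724.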

[10] = biological target: Cytochrome P450 3A4 (Homo sapiens) (UniProt P08684); test: qHTS Assay for Inhibitors and Substrates of Cytochrome P450 3A4 (AID 884); conditions: recombinant CYP3A4, Luciferin-PPXE luminescence; series mostly up to 57.1 µM; note: nearly all actives have a fitted effect of over 50% in size; note: potency is the fitted concentration of half-maximal effect
Cytochrome P450 3A4 (Homo sapiens), sequence (P08684 whole entry, looked up): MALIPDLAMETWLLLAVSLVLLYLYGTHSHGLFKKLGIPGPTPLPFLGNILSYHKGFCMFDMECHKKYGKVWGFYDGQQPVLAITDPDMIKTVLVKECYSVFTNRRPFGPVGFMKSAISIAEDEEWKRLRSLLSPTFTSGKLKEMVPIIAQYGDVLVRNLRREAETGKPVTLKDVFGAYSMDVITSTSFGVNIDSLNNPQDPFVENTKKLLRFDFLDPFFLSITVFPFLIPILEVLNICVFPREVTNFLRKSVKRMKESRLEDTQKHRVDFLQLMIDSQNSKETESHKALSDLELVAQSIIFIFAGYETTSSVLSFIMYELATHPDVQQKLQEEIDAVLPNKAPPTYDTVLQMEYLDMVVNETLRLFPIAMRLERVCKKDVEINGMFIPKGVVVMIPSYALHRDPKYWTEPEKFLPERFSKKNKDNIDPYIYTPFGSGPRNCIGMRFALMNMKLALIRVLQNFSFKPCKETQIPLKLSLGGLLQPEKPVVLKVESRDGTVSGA
Outline: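 Luminescent readout of luciferin produced by CYP3A4 (20 nM) dealkylation of Luciferin-PPXE, 25 uM (its KM). NADPH-driven reaction ran 60 min at RT after 10 min compound preincubation; data scaled to 57 uM ketoconazole as 100% inhibition.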

[11] = biological target: Cytochrome P450 3A4 (Homo sapiens) (UniProt P08684); test: qHTS Assay for Activators of Cytochrome P450 3A4 (AID 885); conditions: recombinant CYP3A4, Luciferin-PPXE luminescence, 60 min; series mostly up to 57.1 µM; note: nearly all actives have a fitted effect of over 65% in size
Outline: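 CYP3A4 activity: Luciferin-PPXE O-dealkylation, 25uM substrate, 200mM KPO4, RT throughout. Read-out is luciferase luminescence; higher values reflect activation.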

[12] = biological target: Cytochrome P450 2C19 (Homo sapiens) (UniProt P33261); test: qHTS Assay for Inhibitors and Substrates of Cytochrome P450 2C19 (AID 899); conditions: recombinant CYP2C19, luciferin-H EGE luminescence; series mostly up to 57.1 µM; note: nearly all actives have a fitted effect of over 60% in size; note: potency is the fitted concentration of half-maximal effect
Cytochrome P450 2C19 (Homo sapiens), sequence (P33261 whole entry, looked up): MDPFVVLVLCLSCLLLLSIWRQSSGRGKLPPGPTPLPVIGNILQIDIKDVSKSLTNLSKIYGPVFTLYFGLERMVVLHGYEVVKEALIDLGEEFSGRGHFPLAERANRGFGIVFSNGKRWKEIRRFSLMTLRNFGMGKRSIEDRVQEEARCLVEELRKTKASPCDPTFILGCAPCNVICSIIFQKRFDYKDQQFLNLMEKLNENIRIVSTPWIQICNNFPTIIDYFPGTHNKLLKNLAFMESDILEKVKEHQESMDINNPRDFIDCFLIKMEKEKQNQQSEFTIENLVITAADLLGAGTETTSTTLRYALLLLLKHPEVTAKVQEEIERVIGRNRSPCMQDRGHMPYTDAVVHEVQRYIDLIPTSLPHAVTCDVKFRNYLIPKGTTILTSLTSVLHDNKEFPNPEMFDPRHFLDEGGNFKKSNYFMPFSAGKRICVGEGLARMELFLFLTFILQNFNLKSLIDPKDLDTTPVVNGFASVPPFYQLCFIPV
Outline: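 Luminescent read-out of luciferin formed from Luciferin-H EGE (10uM, equal to KM). Enzyme 5nM in 50mM KPO4; compound added, 10 min at 37C, then NADPH regenerating system for 60 min at 37C. Full inhibition defined by 57uM ketoconazole.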

[13] = biological target: Dual specificity protein kinase CLK4 (Homo sapiens) (UniProt Q9HAZ1); test: qHTS Assay for Inhibitors of CDC-like Kinase 4 (Kinase-Glo Assay) (AID 1770); conditions: recombinant Clk4, Kinase-Glo ATP depletion luminescence; series mostly up to 66.7 µM; note: nearly all actives have a fitted effect of over 65% in size; note: potency is the fitted concentration of half-maximal effect
Dual specificity protein kinase CLK4 (Homo sapiens), sequence (Q9HAZ1 whole entry, looked up): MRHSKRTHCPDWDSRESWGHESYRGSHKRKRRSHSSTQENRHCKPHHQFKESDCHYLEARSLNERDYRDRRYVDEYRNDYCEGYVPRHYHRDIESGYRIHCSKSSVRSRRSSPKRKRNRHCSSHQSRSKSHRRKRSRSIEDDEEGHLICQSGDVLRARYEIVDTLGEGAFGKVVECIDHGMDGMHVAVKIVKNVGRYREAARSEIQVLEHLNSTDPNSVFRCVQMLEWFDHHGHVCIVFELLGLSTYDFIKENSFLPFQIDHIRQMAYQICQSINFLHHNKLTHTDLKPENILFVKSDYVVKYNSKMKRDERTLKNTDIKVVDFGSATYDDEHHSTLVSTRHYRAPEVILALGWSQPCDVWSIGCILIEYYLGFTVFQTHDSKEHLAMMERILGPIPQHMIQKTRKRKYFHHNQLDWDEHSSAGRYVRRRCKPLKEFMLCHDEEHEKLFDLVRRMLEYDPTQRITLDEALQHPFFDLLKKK
Outline: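 Readout: Kinase-Glo luminescence from ATP left after a 4.5 h room-temperature reaction of 25 nM Clk4 with 100 uM RS peptide and 1 uM ATP (final). Buffer: 25 mM Tris pH 7.5, 10 mM MgCl2.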

[14] = biological target: Dual specificity protein kinase CLK4 (Homo sapiens) (UniProt Q9HAZ1); test: qHTS Assay for Inhibitors of CDC-like Kinase 4 (ADP-Glo Assay) (AID 1771); conditions: recombinant CLK4, ADP-Glo luminescence; series mostly up to 80 µM; note: nearly all actives have a fitted effect of over 70% in size; note: potency is the fitted concentration of half-maximal effect
Outline: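 25 nM Clk4, 100 uM RS peptide, 1 uM ATP (final); 2 mM MgCl2, 0.5 mM EGTA, 2.5 mM DTT, 0.01% Triton X-100; 1 hr RT. ADP-Glo readout: ATP depletion 45 min, conversion/luciferase 30 min, luminescence.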

[15] = biological target: Dual specificity protein kinase CLK4 (Homo sapiens) (UniProt Q9HAZ1); test: qHTS Assay for Inhibitors of CDC-like Kinase 4 (ADP-FP Assay) (AID 1795); conditions: Transcreener ADP fluorescence polarization; series mostly up to 50 µM; note: nearly all actives have a fitted effect of over 60% in size; note: potency is the fitted concentration of half-maximal effect
Outline: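 FP readout: Orange Transcreener ADP2 tracer (4 nM) plus ADP antibody, read after 30 min at room temperature. Kinase step: 6.25 nM Clk4, 100 uM RS peptide, 1 uM ATP, pH 7.5, 1 h.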

[16] = biological target: Ubiquitin carboxyl-terminal hydrolase 1 (Homo sapiens) (UniProt O94782); test: Inhibitors of USP1/UAF1: Pilot qHTS (AID 504865); conditions: purified USP1/UAF1, Ub-rhodamine cleavage fluorescence; series mostly up to 54.9 µM;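 note: rhodamine fluorescence freed from ubiquitin-rhodamine substrate followed over time; top concentration of the series differs between compounds; % is set by controls: 0 for no effect and ±100 for the full control effect; nearly all actives have a fitted effect of over 35% in size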
Ubiquitin carboxyl-terminal hydrolase 1 (Homo sapiens), sequence (O94782 whole entry, looked up): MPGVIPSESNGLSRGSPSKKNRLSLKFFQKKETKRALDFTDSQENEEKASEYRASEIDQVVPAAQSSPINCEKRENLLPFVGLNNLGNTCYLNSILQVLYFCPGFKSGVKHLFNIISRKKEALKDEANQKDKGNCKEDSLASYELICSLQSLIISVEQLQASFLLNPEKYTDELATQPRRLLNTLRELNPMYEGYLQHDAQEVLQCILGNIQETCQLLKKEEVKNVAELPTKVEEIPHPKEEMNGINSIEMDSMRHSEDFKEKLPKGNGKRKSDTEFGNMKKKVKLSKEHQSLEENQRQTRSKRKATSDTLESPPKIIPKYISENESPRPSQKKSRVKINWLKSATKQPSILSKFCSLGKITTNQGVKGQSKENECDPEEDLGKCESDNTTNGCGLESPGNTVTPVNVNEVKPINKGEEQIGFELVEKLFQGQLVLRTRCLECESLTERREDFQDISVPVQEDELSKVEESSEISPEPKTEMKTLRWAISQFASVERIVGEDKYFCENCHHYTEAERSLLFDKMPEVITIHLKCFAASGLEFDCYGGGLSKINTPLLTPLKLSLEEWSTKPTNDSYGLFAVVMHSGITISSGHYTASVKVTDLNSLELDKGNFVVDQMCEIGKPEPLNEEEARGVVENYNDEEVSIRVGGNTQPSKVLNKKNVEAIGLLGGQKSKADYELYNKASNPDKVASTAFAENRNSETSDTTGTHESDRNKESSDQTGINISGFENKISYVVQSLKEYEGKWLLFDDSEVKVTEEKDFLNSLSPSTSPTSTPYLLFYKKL
Outline: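 1nM USP1/UAF1 + cpd, 15 min RT; start w/ Ub-Rho 150nM final; kinetic FL 480/540 nm, 6 reads q60 s. Buffer 50mM HEPES pH 7.8, 0.5mM EDTA, 1mM TCEP, 0.01% Tween-20, 0.1 mg/ml BSA.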

[17] = Primary qHTS for small molecule stabilizers of the endoplasmic reticulum resident proteome: Secreted ER Calcium Modulated Protein (SERCaMP) assay (AID 1508630); conditions: SH-SY5Y GLuc-SERCaMP (Gaussia luciferase released on ER calcium loss) secretion, thapsigargin, luminescence; series mostly up to 38.4 µM; note: % is set by controls: 0 for no effect and ±100 for the full control effect
Outline: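 The SH-SY5Y reporter protocol was run at 3 concentrations up to 38.3 uM (primary) or 11 concentrations (follow-up): 16 h compound, 100 nM thapsigargin for 4 h, then extracellular luciferase luminescence.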

[18] = biological target: Cytochrome P450 2C9 (Homo sapiens) (UniProt P11712); test: qHTS Assay for Inhibitors and Substrates of Cytochrome P450 2C9 (AID 883); conditions: recombinant CYP2C9, luciferin-H luminescence, 60 min; series mostly up to 57.1 µM; note: % is set by controls: 0 for no effect and ±100 for the full control effect; nearly all actives have a fitted effect of over 60% in size
Outline: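 10nM CYP2C9 + 100uM Luciferin-H (=KM), 25mM KPO4; cpd 10 min 37C; NADPH regen, 60 min 37C; stop/detect with P450 Glo-Buffer 20 min; luminescence. Norm. to 57uM sulphaphenazole as full inhibition.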

[19] = qHTS Assay for Identification of Small Molecule Agonists for Hypoxia Response Element Signaling Pathway (AID 914; active = well fitted activation curve with a large enough effect in the signal ratio, with a control signal flat, not every such curve was filed as active; the % refers to the signal ratio; note: potency is the fitted concentration of half-maximal effect); conditions: ME-180 (cervical carcinoma) HRE-bla reporter, beta-lactamase ratio, CoCl2, 17 h; activation: stronger effect = higher value
Outline: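 HRE-bla ME-180 cells, overnight plating in Opti-MEM with 0.5% dialyzed FBS; cpd titration + EC50 CoCl2, 17 h, 37 degrees Celsius; CCF4 2.5 h RT; 460/530 nm ratio; AC50.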

[20] = biological target: Cytochrome P450 2D6 (Homo sapiens) (UniProt P10635); test: qHTS Assay for Inhibitors and Substrates of Cytochrome P450 2D6 (AID 891); conditions: recombinant CYP2D6, luciferin-ME EGE luminescence; series mostly up to 57.1 µM; note: potency is the fitted concentration of half-maximal effect; nearly all actives have a fitted effect of over 60% in size
Outline: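 Luminescent read-out of luciferin formed by 5 nM human CYP2D6 demethylating 30 uM Luciferin-ME EGE (Km level) over 60 min at room temperature after NADPH regeneration addition. Data normalized to full inhibition by 1.43 uM quinidine.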

SMILES	Potency [1] [µM]	activity change, negative = inhibition [2] [%]	Potency [3]	activity change, negative = inhibition [4] [%]	activity, negative = inhibition [5] [%]	Potency [6] [µM]	Potency [7] [µM]	Potency [8]	Potency [9]	Potency [10]	Potency [11]	Potency [12]	Potency [13]	Potency [14]	Potency [15]	Potency [16]	outcome [17]	activity change, negative = inhibition [18]	Potency [19]	Potency [20]
CC(=O)NCCNc1ncnc2ccc(-c3ccc4c(c3)OCO4)cc12	> 11.4	-23.9	0.501 µM (active)	12.4	-10.3	> 46	> 46	inactive	inactive	5.01 µM (active)	inactive	6.31 µM (active)	0.141 µM (active)	0.0891 µM (active)	0.126 µM (active)	inactive	inactive			
COc1ncc2nc(-c3cn(C)c4ccccc34)c(=O)n(C)c2n1	> 11.4	4.21	1 µM (active)	11.4	7.15	> 9.22	> 46	inactive	inactive	5.01 µM (active)	inactive	inactive	inactive	inactive	inactive	inactive	inactive			
COc1ccc(-n2c(=O)c(-c3cc(F)cc(F)c3)nc3cncnc32)cc1	> 11.4	-5	12.6 µM (active)	-16	6.92	> 9.22	> 46	inactive	inactive		inactive		inactive	inactive	inactive	inactive	inactive			
COc1ccc(CNc2ccnc(-c3c(C)noc3C)n2)c(OC)c1	> 11.4	11.5	1.26 µM (active)	8.32	0.0565	> 46	> 46	inactive		2.51 µM (active)	inactive	1.58 µM (active)	inactive	inactive	inactive		inactive			
N#CCCn1c(=O)c(-c2ccccc2)nc2cnc(Nc3ccccc3)nc21	> 11.4	-19.8	0.794 µM (active)	-16.9	-23.1			inactive					inactive	inactive	inactive	inactive	inactive			
CNc1nc(-c2c(C)noc2C)nc2ccccc12	> 11.4	5.72	0.0501 µM (active)	8.72	-5.04	> 46	> 46	inactive	inactive		inactive		17.8 µM (active)	20 µM (active)	inactive		inactive	37.6% [at 2.29 µM]		
COc1cccc(Cn2c(=O)c(-c3cn(C)c4ccccc34)nc3cncnc32)c1	> 11.4	2.97	1 µM (active)	-0.984	-0.403	> 9.22	> 46	inactive	inactive		inactive		inactive	inactive	inactive		inactive			
COc1ccccc1CNc1cc(-c2ccccc2C(F)(F)F)ncn1	> 11.4	-11.1	15.8 µM (active)	-8.05	9.59		> 46	inactive	inactive	inactive		1 µM (active)	inactive	inactive	inactive	inactive	inactive	8.84% [at 2.29 µM]		
CN(C)C(=O)c1ccc(-c2nccc(N(C)Cc3ccco3)n2)cc1	> 11.4	-6.22	12.6 µM (active)	-2.09	4.76		> 46	inactive	inactive				inactive	inactive	inactive	inactive	inactive			
Cn1c(=O)c(-c2ccc(F)cc2)nc2cnc(N3CCOCC3)nc21	> 11.4	14.8	2.51 µM (active)	24.2		> 9.22	> 46	inactive	inactive	inactive			inactive	inactive	inactive	inactive	inactive		2.51 µM (active)	
CCNc1ncc2nc(-c3cn(C)c4ccccc34)c(=O)n(CCC#N)c2n1	> 11.4	-22.2	5.01 µM (active)	-4.28	-12.7	> 9.22	> 46	inactive			inactive		inactive	inactive	inactive	inactive	inactive			3.98 µM (active)
COCCn1c(=O)c(-c2cccs2)nc2cnc(OC)nc21	> 11.4	6.04	2.51 µM (active)	15.6	6.32		> 46	inactive			inactive		inactive	inactive	inactive	inactive	inactive			
